CHT PAM – CHT positive allosteric modulators, primary screen, cell-based, membrane potential dye, choline EC20. High affinity choline transporter 1 (Homo sapiens), Q9GZV3. CHT-expressing cells; stronger effect = higher value; LV-AA mutant CHT in HEK293 cells. B-score at 10 µM. 310,000 compounds, 0.49% hits;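 active = initial fluorescence not abnormally high and integrated response B-score, plate-corrected, over 3 SD above library mean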
Target sequence (Q9GZV3 whole entry, looked up): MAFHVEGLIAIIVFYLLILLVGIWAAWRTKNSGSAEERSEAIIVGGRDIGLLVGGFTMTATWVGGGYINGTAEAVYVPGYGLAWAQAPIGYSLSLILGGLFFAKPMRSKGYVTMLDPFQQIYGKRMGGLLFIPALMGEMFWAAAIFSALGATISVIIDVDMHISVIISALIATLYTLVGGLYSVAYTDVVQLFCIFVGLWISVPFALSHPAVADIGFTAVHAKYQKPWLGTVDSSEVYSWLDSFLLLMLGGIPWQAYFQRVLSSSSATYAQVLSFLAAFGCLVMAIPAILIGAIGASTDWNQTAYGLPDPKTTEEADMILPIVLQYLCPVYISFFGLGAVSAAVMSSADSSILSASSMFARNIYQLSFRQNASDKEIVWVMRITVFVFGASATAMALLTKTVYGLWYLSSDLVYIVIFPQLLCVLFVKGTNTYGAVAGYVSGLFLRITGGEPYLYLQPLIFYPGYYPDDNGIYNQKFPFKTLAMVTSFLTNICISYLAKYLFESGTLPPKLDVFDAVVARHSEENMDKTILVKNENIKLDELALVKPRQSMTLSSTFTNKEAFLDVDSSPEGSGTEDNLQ
CHT inh – inhibitors of human choline transporter CHT. CHT-expressing cells, membrane potential dye, choline response; stronger effect = lower value. B-score at 10 µM. High affinity choline transporter 1 (Homo sapiens), Q9GZV3. 310,000 compounds, 0.86% hits;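 active = B-score over 3 SD under the library average, and starting fluorescence ratio not unusually high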;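 note: choline stimulus applied at its EC90 after an EC20 pre-addition; B-score computed on integrated fluorescence ratio after choline addition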
VLA-4 inh – inhibition in human VLA-4 binding assay, primary screen, VLA-4 allosteric modulator project, MLPCN library, flow cytometry, VLA-4 expressing cells | Integrin alpha-4 (Homo sapiens), P13612 | ligand binding flow cytometry | inhibition, % (about 7 µM as worked out from the volumes in the protocol) | 330,000 compounds, 0.2% hits | AID 2557, 2010; in the data active = inhibition above about 50%
AI-2 QS modul – Vibrio harveyi AI-2 quorum sensing modulators, primary screen, JMH597 strain, luminescence/OD600 ratio; Vibrio harveyi JMH597 AI-2 luminescence/OD600 ratio, 9 h; stronger effect = lower value; strain lacks LuxN and CqsS sensors; 0 = neutral-control median; activity change, % at 7.5 µM; 300,000 compounds, 0.4% hits; in the data active = activity change below about -75%, passing the limit was not always enough;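 note: luminescence divided by OD600 gain over 9 h not by final OD600 alone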
Platelet DG rel – inhibitors of platelet dense granule secretion, primary screen, cell-based, MLPCN, human platelets; inhibition, %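 (compounds screened at 7.5 µM in platelet-rich plasma)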; 300,000 compounds, 0.22% hits; human platelet-rich plasma, SFLLRN dense granule ATP release, luminescence;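 active = mean replicate score, as percent of positive control, at or above 50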
HIF act – HIF pathway transcriptional activators, primary screen, cell-based, U2OS HRE-luciferase, luminescence; 300,000 compounds, 0.32% hits; U2OS HRE-luciferase reporter; normalized: DMSO 0%, desferrioxamine 100%; activation, % at 7.5 µM (by protocol); AID 1910, 2009;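 active = mean activation of at least 10% of the iron chelator positive control signal, with at least half of replicates also reaching 10%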
CHT activ conf – CHT activators, confirmation, cell-based, membrane potential dye, duplicate | AID 504833, 2011 | shares compounds with CHT PAM | activation, % at 10 µM | CHT-expressing cells, membrane potential dye fluorescence (FDSS); % of choline EC20–EC90 response window; HEK293 expressing CHT LV-AA mutant; choline added at its EC20 | 2,500 compounds, 91% hits;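 active = primary screen active, with duplicate mean activation above negative control mean plus 3 SD, cut at about 11% in these data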
HEK293 MP dye – membrane potential response in parental HEK293 cells, counter-screen for CHT activator project, cell-based, membrane potential dye; 2,500 compounds, 62% hits; membrane potential dye fluorescence (FDSS); measured after EC20 choline addition; shares compounds with CHT PAM; ratio readout change at 10 µM, hits read low;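 active = duplicate-averaged ratio beyond 3 SD from buffer wells, up or down, though filed actives are nearly all decreases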
* marks the source's active call; other numbers are inactive results; i = inactive; / = not tested or not shown. Only some compounds are listed: those with a hit (about 2.2% of all), similar ones and a draw of the others.

SMILES	CHT PAM	CHT inh	VLA-4 inh	AI-2 QS modul	Platelet DG rel	HIF act	CHT activ conf	HEK293 MP dye
O=S(=O)(Nc1ccccn1)c1cc(Cl)ccc1Cl	i	i	4	8	-2	1	/	/
CCCCN1C(=O)C(=O)NC[C@@H]1CCCCN	i	i	8	11	0	-1	/	/
CN(C)CCNS(=O)(=O)c1ccc2c3c(cccc13)C(=O)N2	6.5*	i	0	9	-7	-1	74*	-86*
CCOC(=O)C1CCN(S(=O)(=O)c2ccccc2)CC1	i	i	5	1	-2	0	/	/
CCN(Cc1ccccc1)C(=O)c1nn(-c2ccc(OC)cc2)c(=O)c2c1c1ccccc1n2C	i	i	5	18	-3	0	46*	i
Cc1c(C(=O)N2CCC3(CC2)CC(=O)c2ccccc2O3)cccc1[N+](=O)[O-]	i	i	4	27	3	1	/	/
Cc1nnc(NCc2ccncc2)c2ccccc12	7.1*	i	-2	-15	-1	-1	56*	-46*
CSc1nc(N2CCOCC2)nc2ccc(C)cc12	i	i	-8	19	5	0	/	/
CC(C)(C)n1nc2c(c1NC(=O)c1cc(Cl)ccc1[N+](=O)[O-])CS(=O)(=O)C2	7.2*	i	11	27	10	0	39*	i
COc1ccc(N2CCN(C(=O)Cn3nnc(-c4cccs4)n3)CC2)cc1	i	i	1	36	-5	0	/	/
Cc1cc2oc(C(=O)Nc3ccc(S(=O)(=O)Nc4onc(C)c4C)cc3)cc(=O)c2cc1Cl	i	i	5	22	5	0	37*	-35*
COc1ccc2[nH]c3c(=O)n(CCc4ccccc4)cnc3c2c1	i	i	-7	9	-91	1	/	/
CN(C)Cc1c(O)ccc2c(=O)c(-c3ccccc3Cl)c(C(F)(F)F)oc12	i	i	5	/	20	-3	/	/
COc1ccc(O)c(/C=N/NS(=O)(=O)c2ccc(C)cc2)c1	i	i	5	20	10	0	/	/
COc1cccc(C(=O)CC(C#N)c2ccc(F)cc2)c1 (stereo not drawn)	i	i	15	-7	2	1	/	/
CN(C)Cc1ccc(-c2nc3cccc4c3n2CCNC4=O)cc1	i	i	15	20	-3	2	51*	-38*
O=C(NNc1nc2c(F)cccc2s1)c1ccccc1	i	i	-10	22	17	2	/	/
Nc1nc(N2CCN(C(=O)c3ccco3)CC2)nc2ccccc12	6.4*	i	-4	15	-4	4	57*	-58*
CCCC(=O)OC1CCS(=O)(=O)c2sccc21 (stereo not drawn)	i	i	0	55	-2	0	/	/
O=C(Nc1ccccc1[N+](=O)[O-])C1COc2ccccc2O1 (stereo not drawn)	i	i	9	17	2	3	/	/
CC(C)c1nc(SCC(=O)Nc2nc3c(s2)CCCC3)c2ccccc2n1	9*	i	19	20	1	0	28*	i
Clc1ccc(CSc2nncn2-c2ccc3c(c2)OCCO3)cc1	13*	i	-4	11	0	-1	5	i
COc1ccc(S(=O)(=O)N2CCOCC2)cc1NC(=O)c1sccc1C	/	/	-8	/	/	/	/	/
C[n+]1c(-c2ccccc2)sc([S-])c1-c1ccccc1	i	i	1	24	1	-1	/	/
CCOC(=O)c1c(-c2ccccc2)csc1NC(=O)CSc1nncs1	i	i	-28	8	6	0	28*	i
SMILES	CHT PAM	CHT inh	VLA-4 inh	AI-2 QS modul	Platelet DG rel	HIF act	CHT activ conf	HEK293 MP dye
Cc1ccc(C)c(OCCC(=O)OCC(=O)Nc2ccc(N3CCOCC3)cc2)c1	i	i	-1	5	-5	0	/	/
Cc1ccc(NC(=S)Nc2ccccn2)cc1C	i	i	1	23	-2	3	/	/
Cn1c(-c2cccs2)[n+](C)c2ccccc21	9.8*	i	13	18	-8	0	62*	-56*
CSc1nc2ncc3c(n2n1)CC1c2ccccc2CCN1C3=O (stereo not drawn)	i	i	5	2	-9	0	/	/
COC(=O)c1ccc(N2CCN(C)CC2)c(NC(=O)c2cccnc2)c1	10*	i	3	7	13	0	52*	-101*
O=C(CCl)N1CCN(S(=O)(=O)c2ccc3c(c2)CCC3)CC1	/	/	-2	/	/	/	/	/
Cc1nn(S(=O)(=O)c2ccccc2)c(C)c1Sc1ccc([N+](=O)[O-])cc1	8*	i	9	29	8	0	29*	i
Cc1cc(C)nc(/N=C(\N)N2CCCCC2)n1	6.9*	i	-4	11	-3	0	52*	-41*
CCC(C)[C@H](NC(=O)[C@@H]1CSC2c3ccccc3C(=O)N21)C(=O)NCc1ccncc1 (stereo partly drawn)	i	i	5	6	0	0	/	/
Cc1cc(NC(=O)C(C)SCC(=O)OCc2ccc([N+](=O)[O-])cc2)no1 (stereo not drawn)	i	i	20	2	-3	3	/	/
CCOC(=O)c1cn(CC2CC2)c2cc(F)c(F)cc2c1=O	8.2*	i	-2	-26	1	0	59*	-67*
COC(=O)C1CN(C(=O)C(C)Oc2ccc(C(C)C)cc2)c2ccccc2O1 (stereo not drawn)	i	i	-6	12	0	-1	18*	i
Cn1c(=O)c2ccccc2n(CC(=O)NCCC2=CCCCC2)c1=O	i	i	-3	15	4	0	/	/
C[n+]1cccc2ccc3c(c21)OC(N)=C(C#N)C3c1ccccc1 (stereo not drawn)	10*	i	12	15	17	-1	72*	-80*

High-throughput results as filed in PubChem BioAssay.
